Source: PubChem (National Center for Advancing Translational Sciences (NCATS))
aSyn rescue: inhibitors of alpha-synuclein toxicity in yeast. Potency, µM (top dose mostly 46.1 µM), inactives show at the highest dose growth rescue (activation), actives largely listed as activators. Yeast expressing alpha-synuclein, growth rescue, BacTiter-Glo, 24 h. actives 0.14% (n = 370,000); also: % of control where 0% means no effect; nearly all actives have a fitted effect of over 65% in size
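Readout is rescue of growth in alpha-synuclein-expressing yeast, so inhibitors of toxicity appear as activators. Growth after 24 hr at 30 deg C in galactose medium is quantified by luminescence.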
Abeta rescue: restores growth of yeast expressing A-beta42 peptide | yeast expressing A-beta42, growth rescue, OD600, 48 h; response scale: 0% DMSO, 100% iron-clioquinol control | Potency, µM (top dose mostly 46.1 µM), most hits filed as activators | actives 0.063% (n = 410,000); also: nearly all actives have a fitted effect of over 55% in size
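Yeast A-beta toxicity model in growth medium with pinned compounds, 48 h at 30 C; growth read as absorbance at 600 nm. Normalized to FeCl3/clioquinol equimolar mix (positive) and DMSO (negative).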
FUS yeast rescue: rescues growth of FUS-expressing yeast; S. cerevisiae FUS-expressing, growth rescue, OD600, 24 h; Potency, µM (highest dose often 76.6 µM), most hits filed as activators; actives 0.24% (n = 390,000); AID 1347120;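 also: plate controls were DMSO vehicle for no effect and reference control for full effect; nearly all actives have a fitted effect of over 55% in size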
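Cultures pregrown in 2.5% raffinose medium are shifted to minimal medium containing 2% galactose to express toxic FUS. Compounds are tested at several concentrations. After 24hr at 30C, growth is quantified at 600 nm absorbance.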
Mito fusion yeast: blocks mitochondrial division or promotes mitochondrial fusion | S. cerevisiae fusion-defective mutant growth rescue, CellTiterGlo 48 h | Potency, µM (series often up to 46.1 µM), for the others: top-dose growth rescue (activation), actives largely listed as activators | actives 0.23% (n = 320,000) | AID 485298; also: % of control where 0% means no effect; nearly all actives have a fitted effect of over 45% in size
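Yeast fusion mutant, YPEG (non-fermentable carbon), compound, 48 h at 37C non-permissive; CellTiterGlo added, 10 min RT, luminescence read. Rescued growth = division inhibition.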
TDP-43 yeast inh: TDP-43 toxicity inhibition in yeast; actives 1.8% (n = 410,000); TDP-43 expressing yeast growth rescue, BacTiter-Glo, 24 h; AID 652104; Potency, µM (top dose mostly 46.1 µM), for inactives: at the highest dose growth rescue (activation), usual class: activators; also: % of control where 0% means no effect; nearly all actives have a fitted effect of over 50% in size
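Growth rescue of TDP-43-toxic yeast measured as ATP luminescence (BacTiter-Glo). Cells grown to mid-log in raffinose, induced in galactose at OD600=0.02, exposed to compound 24 hr at 30 deg C.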
* = called active by the depositor; i = inactive; u = inconclusive; x = not tested or not shown; [ ] = dose if it differs, or a comment. Hits are enriched below; roughly 2.2% of the tested compounds scored in any of these assays. Calls follow the shape of the dose curve; as a rule, active = well fitted curve in the direction sought with a large enough effect; inconclusive = small, poorly fitted or top-dose-only effect, or another doubt; inactive = no such curve, though single readings can be large; an effect the other way counts as inactive or inconclusive. Potency is read from the fitted curve at half-maximal effect.

SMILES	aSyn rescue	Abeta rescue	FUS yeast rescue	Mito fusion yeast	TDP-43 yeast inh
C=C(C)Cn1c(SCC(=O)N/N=C(\C)c2ccc(Br)cc2)nnc1-c1ccc(Br)cc1	x	x	i	x	x
Cc1occc1-c1nnc(SCC(=O)N[C@@H]2CCc3ccccc32)n1-c1ccccc1	x	x	i	x	x
COC(=O)C1CN(Cc2cn(Cc3ccccc3)nn2)CCS(=O)(=O)N1Cc1ccc(C)cc1 (stereo not drawn)	x	x	i	x	x
CC(C)[C@H](NC(=O)OC(C)(C)C)c1nnc(S(=O)(=O)Cc2c(F)cccc2Cl)o1	-22%	i	i	-13%	11µM*
COc1ccc(S[C@]2(C(=O)N3CCCC3)CC(=O)N(C(=O)C3CC3)[C@@H]2c2ccc(OC)cc2)cc1	x	x	i	x	x
CSc1cc(-c2ccncc2)nc(-c2ccc(Cl)cc2)c1	11%	i	i	7%	11µM*
CC(C)(C)C(=O)Nc1cc(-c2cccc(Br)c2)nn1-c1ccccc1	x	i	i	x	22µM*
COc1ccc(Nc2nc(-c3ccc4c(c3)NC(=O)CO4)cs2)cc1	3%	i	i	1%	u
Cc1ccc(NC(=O)c2ccc(CN3CC(=O)N4CCCCC4C3=O)cc2)cc1C (stereo not drawn)	x	i	i	x	8%
O=S1(=O)C=C(Sc2nc3cc(Cl)ccc3o2)c2ccccc21	-8%	i	i	-16%	13µM*
CN(C)c1ccc(-c2csc(C(O)c3ccccc3)n2)cc1 (stereo not drawn)	14%	i	i	x	24%
CCOC(=O)CC[C@@H]1CC[C@]2(CCCN(C(=O)c3ccno3)C2)O1	x	x	i	x	x
Cc1cccc([C@@H]2[C@@H]3C(=O)N(Cc4ccccc4)C(=O)[C@@H]3[C@]3(Cc4ccccc4)C(=O)N(c4cccc(F)c4)C(=O)N23)c1	-2%	i	i	-7%	-8%
COc1ccc(NC2c3ncccc3C(=O)N2Cc2ccccc2)c(OC)c1 (stereo not drawn)	-13%	i	u	4%	-13%
Cc1cc(=O)n(CC=C(Cl)Cl)c2ccccc12	8%	i	u	2%	13µM*
COc1ccc2c(c1)CC(C(=O)Nc1cc(OC)c(OC)c(OC)c1)CO2 (stereo not drawn)	x	i	i	x	0%[9.22 µM]
CCNc1nc(N2CCCCC2)nc(-n2nnc(C(=O)OCC)c2C)n1	0%	i	i	20%	18µM*
N/C(=N\OC(=O)/C=C/c1ccccc1)c1ccccc1	-19%	i	i	-4%	18µM*
Cc1ccc2c(c1)c(=O)c(C(=O)c1ccncc1)cn2CC(=O)Nc1c(C)cccc1C	x	i	i	x	14%
Cc1ccc(Cl)cc1NC(=O)c1ccc(Cn2cc(Cl)cn2)cc1	4%	u	i	20µM*	4%
O=c1c2ccccc2oc2ccc(C#CC3(O)CCCCC3)cc12	-12%	i	u	x	20µM*
Cc1ccccc1CS(=O)(=O)c1ncc(Cl)c(C(=O)Nc2nnc(C(C)C)s2)n1	x	i	i	x	11µM*
COc1ccc(N2CCN(C(=O)COCc3cc(-c4ccc5c(c4)OCO5)on3)CC2)cc1	0%	i	i	7%	-14%
CCCc1nc(SCC(=O)N2CCCc3ccccc32)c2c(=O)n(C)c(=O)n(C)c2n1	13%	i	i	u	35µM*
Cc1ccc(OCCOc2c(Cl)cc(Cl)cc2Cl)c([N+](=O)[O-])n1	x	x	i	x	x
SMILES	aSyn rescue	Abeta rescue	FUS yeast rescue	Mito fusion yeast	TDP-43 yeast inh
Cc1cn(C2OC(COC(=O)c3ccccc3)C(OC(=O)c3ccccc3)C2OC(=O)c2ccccc2)c(=O)[nH]c1=O (stereo not drawn)	23%	i	25µM*	6%	-16%
COc1cc(C(C[N+](=O)[O-])c2c(C)[nH]c3ccccc23)ccc1O (stereo not drawn)	0%	i	i	11%	13%
COc1ccc(N2CCN(Cc3nc4c(c(=O)[nH]c(=O)n4C)n3Cc3ccccc3F)CC2)cc1	x	i	i	x	-16%
CC(=O)NC1=C(C#N)CCC1	-13%	x	x	x	x
COc1ccccc1NC(=O)CSc1nnc(C2CCCCC2)o1	5%	u	i	10%	18µM*
CCC(=O)c1ccc(N2CCN(C(=O)c3ccccc3Br)CC2)c(F)c1	19%	i	i	1%	10%[9.22 µM]
Cc1ccc(CN2CCCCC(NC(=O)c3ccc(C)cc3)C2=O)cc1 (stereo not drawn)	x	x	i	x	x
COc1cccc(OC)c1-c1nn2c(-c3ccccc3Cl)nnc2s1	-1%	i	u	4%	16µM*
COCCN1Cc2cccc(C(=O)Nc3cc(C)cc(C)c3)c2C1=O	-4%	i	i	8%	14%
CCOC(=O)/C(=C\c1cccnc1)C(=O)c1cc(C(C)=O)c(Nc2ccccc2)s1	-21%	i	x	3%	3.2µM*
COC(=O)C(C)NC(=S)N1CCN(c2c(F)cc3c(=O)c(C(=O)O)cn(C4CC4)c3c2OC)CC1C (stereo not drawn)	7%	i	32µM*	-2%	u
COC(=O)C1(C)CCc2cc(OC)ccc2C1=O (stereo not drawn)	4%	i	i	-2%	-15%
CCc1nc2c(OCc3ccc(Cl)cc3Cl)cccn2c1N(C)C(=O)c1ccccc1F	0%	i	u	x	18µM*
CCCCOc1cccc(C(=O)NC(=S)Nc2cccnc2)c1	-1%	i	x	0%	25µM*
Cc1ccc(C23CC4CC(CC(NC(=O)NN)(C4)C2)C3)cc1	4%	x	i	-14%	u
Cc1ccc2nc(N/N=C\c3ccc([N+](=O)[O-])o3)nc(-c3ccccc3)c2c1	16%	i	i	0%	-3%
COc1ccc(Oc2c(OC)cc([N+](=O)[O-])c3ncccc23)cc1	3%	i	i	x	35µM*
CC(=O)c1sc(N/N=C\c2ccc(Br)cc2)nc1C	1%	i	i	-7%	0%
COC(=O)[C@]12C[C@H](CC(=O)NCc3ccc(C)o3)C(=O)N(Cc3cccc4ccccc34)C1=C[C@H](C1CCCC1)O[C@@H]2C	x	x	28µM*	x	x
O=S(=O)(Oc1ccc(C(=S)N2CCOCC2)cc1)c1ccc(Cl)cc1	3%	i	i	0%	18µM*
CN(C)C(=O)COC(=O)c1ccccc1OCC(=O)Nc1ccc(Br)cc1	10%	x	x	x	x
CN(C(=O)c1ccc(NC(=O)Cc2cccc(NC(=O)C3CCCN(C(=O)C4CCC4)C3)c2)cc1)C1CCCC1 (stereo not drawn)	2%	i	u	-1%	-19%
Fc1cccc(CSc2ccc3nnc(-c4cccnc4)n3n2)c1	9%	u	i	-2%	16µM*
CCOCCc1nn2c(=O)cc(COC(=O)CNC(=O)c3ccc(F)cc3)nc2s1	x	i	i	x	14%
COC(=O)C1=NN(C(=O)c2ccc(C)cc2)C(O)(c2ccc(Cl)cc2)C1 (stereo not drawn)	11µM*	i	u	13%	u
O=Cc1c(Sc2ccccn2)nc2ccccn2c1=O	0%	i	i	0%	-14%
CCOC(=O)c1sc2ccccc2c1S(=O)(=O)NCc1ccc(F)cc1	x	i	i	x	17%
O=C(CSc1nccn1-c1cccc(Cl)c1)Nc1ccc2c(c1)OCO2	x	i	i	x	18µM*
O=c1c2c3c(sc2nc2n1CCC2)CCCC3	1%	i	i	16%	20%
